# Data reported in paper PMC8384837, “Expanding the binding specificity for RNA recognition by a PUF domain”.
# Experiments:
# Experiment in all cases: yeast three-hybrid, YBZ-1, SC-Leu-His + 0.5 mM 3-AT, 4 days
# Settings in all cases: tags: N-Gal4 AD-HA kept; label: inside an RPR1-promoter hybrid RNA with tandem MS2 sites; ssRNA
# PUM1 PUF domain R6-VFR = molecular target: T1, PUM1 PUF domain R6-VFR (Homo sapiens, UniProt Q14671 828-1176, N1043V;Y1044F;Q1047R)
# T1 sequence: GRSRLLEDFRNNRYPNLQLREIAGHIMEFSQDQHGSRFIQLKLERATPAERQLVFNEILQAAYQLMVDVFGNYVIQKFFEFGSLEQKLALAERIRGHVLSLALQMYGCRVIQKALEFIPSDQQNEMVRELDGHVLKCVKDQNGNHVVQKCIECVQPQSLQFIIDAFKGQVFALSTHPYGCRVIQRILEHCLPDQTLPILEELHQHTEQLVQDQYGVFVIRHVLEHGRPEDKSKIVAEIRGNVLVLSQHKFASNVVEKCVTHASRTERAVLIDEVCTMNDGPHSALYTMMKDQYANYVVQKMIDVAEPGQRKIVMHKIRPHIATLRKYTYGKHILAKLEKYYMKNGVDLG
# Summary of the method: (§1)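 The interaction score is the logarithmic change in variant frequency from input to selection. It uses log2, with a pseudocount of 1 for absent variants, and frequencies came from PCR-amplified, Illumina-sequenced repeat regions. The libraries were Pumilio-1 PUF domains randomized at the three base-contacting residues per repeat, co-expressed with matching RNA elements in strain YBZ-1 (LexA–MS2 coat fusion, HIS3 reporter). Plating lasted four days on SC-Leu (input) or SC-Leu-His + 0.5 mM 3-AT (selection).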
# PUM1 PUF domain R3-SPR = PUM1 PUF domain R3-SPR (Homo sapiens, UniProt Q14671 828-1176, C935S;R936P;Q939R)
# Summary of the method: as §1
# PUM1 PUF domain R5-SAS = PUM1 PUF domain R5-SAS (Homo sapiens, UniProt Q14671 828-1176, C1007S;R1008A;Q1011S)
# Summary of the method: as §1
# PUM1 PUF domain R1-KSR = PUM1 PUF domain R1-KSR (Homo sapiens, UniProt Q14671 828-1176, S863K;R864S;Q867R)
# Summary of the method: as §1
# PUM1 PUF domain R1-RAV = PUM1 PUF domain R1-RAV (Homo sapiens, UniProt Q14671 828-1176, S863R;R864A;Q867V)
# Summary of the method: as §1
# PUM1 PUF domain R1-GWR = PUM1 PUF domain R1-GWR (Homo sapiens, UniProt Q14671 828-1176, S863G;R864W;Q867R)
# Summary of the method: as §1
# PUM1 PUF domain R3-RMR = PUM1 PUF domain R3-RMR (Homo sapiens, UniProt Q14671 828-1176, C935R;R936M;Q939R)
# Summary of the method: as §1
# PUM1 PUF domain R3-LYV = PUM1 PUF domain R3-LYV (Homo sapiens, UniProt Q14671 828-1176, C935L;R936Y;Q939V)
# Summary of the method: as §1
# PUM1 PUF domain R5-NPI = PUM1 PUF domain R5-NPI (Homo sapiens, UniProt Q14671 828-1176, C1007N;R1008P;Q1011I)
# Summary of the method: as §1
# PUM1 PUF domain R5-KGC = PUM1 PUF domain R5-KGC (Homo sapiens, UniProt Q14671 828-1176, C1007K;R1008G;Q1011C)
# Summary of the method: as §1
# PUM1 PUF domain R5-RPN = PUM1 PUF domain R5-RPN (Homo sapiens, UniProt Q14671 828-1176, C1007R;R1008P;Q1011N)
# Summary of the method: as §1
# PUM1 PUF domain R5-KTS = PUM1 PUF domain R5-KTS (Homo sapiens, UniProt Q14671 828-1176, C1007K;R1008T;Q1011S)
# Summary of the method: as §1
# PUM1 PUF domain R4-VPT = PUM1 PUF domain R4-VPT (Homo sapiens, UniProt Q14671 828-1176, N971V;H972P;Q975T)
# Summary of the method: as §1
# PUM1 PUF domain R4-PHV = PUM1 PUF domain R4-PHV (Homo sapiens, UniProt Q14671 828-1176, N971P;Q975V)
# Summary of the method: as §1
# PUM1 PUF domain R3-SQE = PUM1 PUF domain R3-SQE (Homo sapiens, UniProt Q14671 828-1176, C935S;R936Q;Q939E)
# Summary of the method: as §1
# PUM1 PUF domain R7-SRK = PUM1 PUF domain R7-SRK (Homo sapiens, UniProt Q14671 828-1176, N1080R;E1083K)
# Summary of the method: as §1
# PUM1 PUF domain R7-SHP = PUM1 PUF domain R7-SHP (Homo sapiens, UniProt Q14671 828-1176, N1080H;E1083P)
# Summary of the method: as §1
# PUM1 PUF domain R3-DYI = PUM1 PUF domain R3-DYI (Homo sapiens, UniProt Q14671 828-1176, C935D;R936Y;Q939I)
# Summary of the method: as §1
# PUM1 PUF domain R3-NSL = PUM1 PUF domain R3-NSL (Homo sapiens, UniProt Q14671 828-1176, C935N;R936S;Q939L)
# Summary of the method: as §1
# PUM1 PUF domain R7-GWD = PUM1 PUF domain R7-GWD (Homo sapiens, UniProt Q14671 828-1176, S1079G;N1080W;E1083D)
# Summary of the method: as §1
# Sequence of PUM1 PUF domain R3-LYV (Q14671 828-1176 C935L/R936Y/Q939V): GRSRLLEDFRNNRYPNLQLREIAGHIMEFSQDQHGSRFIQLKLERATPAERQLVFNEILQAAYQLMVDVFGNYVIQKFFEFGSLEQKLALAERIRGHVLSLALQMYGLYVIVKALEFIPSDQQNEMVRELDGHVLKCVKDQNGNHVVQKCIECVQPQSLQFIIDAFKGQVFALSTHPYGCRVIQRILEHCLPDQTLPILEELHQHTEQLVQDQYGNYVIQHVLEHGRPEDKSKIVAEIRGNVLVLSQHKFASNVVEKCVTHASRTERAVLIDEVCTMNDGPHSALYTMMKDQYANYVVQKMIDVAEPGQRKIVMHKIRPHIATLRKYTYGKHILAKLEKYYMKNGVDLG
# Sequence of PUM1 PUF domain R3-RMR (Q14671 828-1176 C935R/R936M/Q939R): as the sequence (Q14671 828-1176 C935L/R936Y/Q939V) above, with L108R, Y109M, V112R counted along it
# Sequence of PUM1 PUF domain R5-KGC (Q14671 828-1176 C1007K/R1008G/Q1011C): as the sequence (Q14671 828-1176 C935L/R936Y/Q939V) above, with L108C, Y109R, V112Q, C180K, R181G, Q184C counted along it
# Sequence of PUM1 PUF domain R1-RAV (Q14671 828-1176 S863R/R864A/Q867V): as the sequence (Q14671 828-1176 C935L/R936Y/Q939V) above, with S36R, R37A, Q40V, L108C, Y109R, V112Q counted along it
# Sequence of PUM1 PUF domain R5-KTS (Q14671 828-1176 C1007K/R1008T/Q1011S): as the sequence (Q14671 828-1176 C935L/R936Y/Q939V) above, with L108C, Y109R, V112Q, C180K, R181T, Q184S counted along it
# Sequence of PUM1 PUF domain R1-GWR (Q14671 828-1176 S863G/R864W/Q867R): as the sequence (Q14671 828-1176 C935L/R936Y/Q939V) above, with S36G, R37W, Q40R, L108C, Y109R, V112Q counted along it
# Sequence of PUM1 PUF domain R3-NSL (Q14671 828-1176 C935N/R936S/Q939L): as the sequence (Q14671 828-1176 C935L/R936Y/Q939V) above, with L108N, Y109S, V112L counted along it
# Sequence of PUM1 PUF domain R5-RPN (Q14671 828-1176 C1007R/R1008P/Q1011N): as the sequence (Q14671 828-1176 C935L/R936Y/Q939V) above, with L108C, Y109R, V112Q, C180R, R181P, Q184N counted along it
# Sequence of PUM1 PUF domain R7-GWD (Q14671 828-1176 S1079G/N1080W/E1083D): as the sequence (Q14671 828-1176 C935L/R936Y/Q939V) above, with L108C, Y109R, V112Q, S252G, N253W, E256D counted along it
# Sequence of PUM1 PUF domain R7-SHP (Q14671 828-1176 N1080H/E1083P): as the sequence (Q14671 828-1176 C935L/R936Y/Q939V) above, with L108C, Y109R, V112Q, N253H, E256P counted along it
sequence,measurement,setting,value
GGCUAGAACUAGUGGAUCCCCCGGCGCCCGGCGGCUCGAGCCCGGGUAAGUGCAAAUAGUCUGCAUGCCGCCGGGCGCCAUGCCUGCAGGUCGACUCUAGAAAACAUG,binding signal,PUM1 PUF domain R6-VFR,1.27 log2 enrichment (interaction score)
GGCUAGAACUAGUGGAUCCCCCGGCGCCCGGCGGCUCGAGCCCGGGUAAGUGUAACUAGUCUGCAUGCCGCCGGGCGCCAUGCCUGCAGGUCGACUCUAGAAAACAUG,binding signal,PUM1 PUF domain R3-SPR,1.77 log2 enrichment (interaction score)
GGCUAGAACUAGUGGAUCCCCCGGCGCCCGGCGGCUCGAGCCCGGGUAAGUGUGAAUAGUCUGCAUGCCGCCGGGCGCCAUGCCUGCAGGUCGACUCUAGAAAACAUG,binding signal,PUM1 PUF domain R5-SAS,5.82 log2 enrichment (interaction score)
GGCUAGAACUAGUGGAUCCCCCGGCGCCCGGCGGCUCGAGCCCGGGUAAGUGUAAAUUGUCUGCAUGCCGCCGGGCGCCAUGCCUGCAGGUCGACUCUAGAAAACAUG,binding signal,PUM1 PUF domain R1-KSR,5.58 log2 enrichment (interaction score)
same,binding signal,PUM1 PUF domain R1-RAV,2.63 log2 enrichment (interaction score)
same,binding signal,PUM1 PUF domain R1-GWR,4.28 log2 enrichment (interaction score)
GGCUAGAACUAGUGGAUCCCCCGGCGCCCGGCGGCUCGAGCCCGGGUAAGUGUAAUUAGUCUGCAUGCCGCCGGGCGCCAUGCCUGCAGGUCGACUCUAGAAAACAUG,binding signal,PUM1 PUF domain R3-SPR,3.06 log2 enrichment (interaction score)
same,binding signal,PUM1 PUF domain R3-RMR,4.19 log2 enrichment (interaction score)
same,binding signal,PUM1 PUF domain R3-LYV,5.79 log2 enrichment (interaction score)
GGCUAGAACUAGUGGAUCCCCCGGCGCCCGGCGGCUCGAGCCCGGGUAAGUGUUAAUAGUCUGCAUGCCGCCGGGCGCCAUGCCUGCAGGUCGACUCUAGAAAACAUG,binding signal,PUM1 PUF domain R5-NPI,2.85 log2 enrichment (interaction score)
same,binding signal,PUM1 PUF domain R5-KGC,3.36 log2 enrichment (interaction score)
same,binding signal,PUM1 PUF domain R5-RPN,3.03 log2 enrichment (interaction score)
same,binding signal,PUM1 PUF domain R5-KTS,1.52 log2 enrichment (interaction score)
GGCUAGAACUAGUGGAUCCCCCGGCGCCCGGCGGCUCGAGCCCGGGUAAGUGUACAUAGUCUGCAUGCCGCCGGGCGCCAUGCCUGCAGGUCGACUCUAGAAAACAUG,binding signal,PUM1 PUF domain R4-VPT,0.61 log2 enrichment (interaction score)
same,binding signal,PUM1 PUF domain R4-PHV,4.96 log2 enrichment (interaction score)
GGCUAGAACUAGUGGAUCCCCCGGCGCCCGGCGGCUCGAGCCCGGGUAAGUGUCAAUAGUCUGCAUGCCGCCGGGCGCCAUGCCUGCAGGUCGACUCUAGAAAACAUG,binding signal,PUM1 PUF domain R5-KTS,2.89 log2 enrichment (interaction score)
GGCUAGAACUAGUGGAUCCCCCGGCGCCCGGCGGCUCGAGCCCGGGUAAGUGUAAGUAGUCUGCAUGCCGCCGGGCGCCAUGCCUGCAGGUCGACUCUAGAAAACAUG,binding signal,PUM1 PUF domain R3-SQE,3.11 log2 enrichment (interaction score)
same,binding signal,PUM1 PUF domain R3-SPR,1.77 log2 enrichment (interaction score)
same,binding signal,PUM1 PUF domain R3-RMR,1.31 log2 enrichment (interaction score)
same,binding signal,PUM1 PUF domain R3-LYV,4.97 log2 enrichment (interaction score)
GGCUAGAACUAGUGGAUCCCCCGGCGCCCGGCGGCUCGAGCCCGGGUAAGUGUAAAUCGUCUGCAUGCCGCCGGGCGCCAUGCCUGCAGGUCGACUCUAGAAAACAUG,binding signal,PUM1 PUF domain R1-KSR,5.1 log2 enrichment (interaction score)
same,binding signal,PUM1 PUF domain R1-RAV,0.85 log2 enrichment (interaction score)
same,binding signal,PUM1 PUF domain R1-GWR,7.05 log2 enrichment (interaction score)
GGCUAGAACUAGUGGAUCCCCCGGCGCCCGGCGGCUCGAGCCCGGGUAAGUGUAUAUAGUCUGCAUGCCGCCGGGCGCCAUGCCUGCAGGUCGACUCUAGAAAACAUG,binding signal,PUM1 PUF domain R4-VPT,2.12 log2 enrichment (interaction score)
same,binding signal,PUM1 PUF domain R4-PHV,7.14 log2 enrichment (interaction score)
GGCUAGAACUAGUGGAUCCCCCGGCGCCCGGCGGCUCGAGCCCGGGUAAGUCUAAAUAGUCUGCAUGCCGCCGGGCGCCAUGCCUGCAGGUCGACUCUAGAAAACAUG,binding signal,PUM1 PUF domain R7-SRK,4.33 log2 enrichment (interaction score)
same,binding signal,PUM1 PUF domain R7-SHP,3.63 log2 enrichment (interaction score)
GGCUAGAACUAGUGGAUCCCCCGGCGCCCGGCGGCUCGAGCCCGGGUAAGUGUAAAUAGUCUGCAUGCCGCCGGGCGCCAUGCCUGCAGGUCGACUCUAGAAAACAUG,binding signal,PUM1 PUF domain R6-VFR,4.2 log2 enrichment (interaction score)
same,binding signal,PUM1 PUF domain R4-PHV,4.46 log2 enrichment (interaction score)
same,binding signal,PUM1 PUF domain R3-DYI,5.38 log2 enrichment (interaction score)
same,binding signal,PUM1 PUF domain R3-SPR,0.25 log2 enrichment (interaction score)
same,binding signal,PUM1 PUF domain R3-NSL,2.4 log2 enrichment (interaction score)
same,binding signal,PUM1 PUF domain R5-KGC,1.52 log2 enrichment (interaction score)
same,binding signal,PUM1 PUF domain R7-GWD,2.68 log2 enrichment (interaction score)
same,binding signal,PUM1 PUF domain R3-LYV,4.4 log2 enrichment (interaction score)
